Among the data in PubChem BioAssay AID686979 (National Center for Advancing Translational Sciences (NCATS), 2013) are Potency and activity change, negative = growth inhibition values, retold here.

Values joined by “and” are separate entries in the source; they are usually repeats but may differ in a detail not shown here. Equal values may be shown once. Hit rate of the full screen: of about 420,000 compounds, about 50,000 (12%) were called active. A call without a number means that no potency is given here. Inconclusive results (about 26%) are left out. This is one part of a sample in which actives are shown more often than they occur. Calls follow the shape of the dose curve; as a rule, active = well fitted inhibition curve with a large enough effect; inconclusive = small, poorly fitted or top-dose-only effect; inactive = flat fitted curve, though single readings scatter. More than one record can exist for a structure, and the calls need not agree.
Potency is read from the fitted curve at half-maximal effect.

The assay is described as follows: qHTS for Inhibitors of human tyrosyl-DNA phosphodiesterase 1 (TDP1): qHTS in cells in presence of CPT. Also: nearly all actives have a fitted effect of over 55% in size. The following applies: chicken DT40 Tdp1-/-;hTDP1 cells + 20 nM CPT, ATP luminescence, 48 h; series mostly up to 46.2 µM. The procedure, abridged:
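Cell growth measured by CellTiter-Glo luminescence after a minimum 48 h, 37 C compound exposure with 20 nM CPT in Tdp1-knockout DT40 cells stably expressing hTDP1, seeded 400/well; qHTS titration format.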
On the technique in general: Quantitative high-throughput screening tests each substance at several concentrations.
As for `O=C(CC1CCCCC1)NCc1ccc(F)cc1`, the Potency result is “inactive”. Same read-out and setting: then `COc1ccc(NC(=O)N2CCCC(c3nc(-c4ccc(F)cc4)no3)C2)cc1` (centres undefined), with “inactive”; and `COc1ccc(S(=O)(=O)NC(C)c2ccccc2)cc1C(=O)N1CCCCC1` (centres undefined), with “inactive”. On the same count and under the same terms, under `Cc1ccccc1CCNC(=O)C1CCC(=O)N(Cc2ccc(Cl)cc2)C1` (centres undefined) stands “inactive”; under `CC(=O)Nc1nc(C)c(-c2csc(Nc3ccc(S(N)(=O)=O)cc3)n2)s1`, “inactive”. Same read-out and setting: then `Cc1nc2cccnc2nc1C`, with “inactive”; and `COCCN1C(=O)C(=O)/C(=C(/O)c2ccc(S(=O)(=O)N3CCOCC3)cc2)C1c1ccc(O)c(OC)c1` (centres undefined), with “inactive”. Consider `Cc1ccc(C2=NN(C)c3nc4ccccc4n3C2)cc1`, for which the Potency is 18.4 µM (active).

Take `O=c1[nH]c(-c2ccccc2)c(-c2ccccc2)[nH]1`: the Potency entry was “inactive”. For the compound `COc1ccc(NS(=O)(=O)c2cccc3nsnc23)cc1Cl`, the Potency entry is “inactive”. Still for that read-out and setting: then `COc1ccccc1-c1cc(C(F)(F)F)nc(S(=O)(=O)CCCC(=O)Nc2ccc(F)cc2F)n1`, with 5.17 µM (active); and `CCCc1[nH]nc2c1C(c1ccc(OC(=O)c3ccco3)cc1)C(C#N)=C(N)O2` (centres undefined), with “inactive”; and `COc1ccc(C#Cc2c(-c3ccc(OC)cc3)oc3ccc(-c4ccc5c(c4)OCO5)cc23)cc1`, with “inactive”. Turning to `COc1ccc(N(CC(=O)Nc2cc(OC)cc(OC)c2)S(=O)(=O)c2c(C)n[nH]c2C)cc1`, the Potency entry is “inactive”. Still for that read-out and setting: under `O=C(CCNS(=O)(=O)c1ccc(Br)s1)NCc1ccccc1Cl` stands “inactive”; under `O=C(O)c1ccc(S(=O)(=O)N2CCOCC2)o1`, “inactive”. Still for that read-out and setting: under `CCOC(=O)c1c(CN(C)C)n(-c2ccccc2)c2cc(Br)c(O)cc12` stands “inactive”. Take `CN(c1ccc(OCC(=O)O)cc1)S(=O)(=O)c1ccc2ccccc2c1`: the Potency result is “inactive”. Turning to `CCOc1ccc(-n2c(SCC(=O)NCc3ccccc3)nc3n[nH]c(C)c3c2=N)cc1`, the Potency is 9.2 µM (active). With `COc1cc(C(=O)N2CCN(S(=O)(=O)c3ccc(C(C)C)cc3)CC2)ccc1OCC(=O)N1CCOCC1`, the Potency result is “inactive”. As for `Cc1ccc(NC(=O)c2cc3ccccc3o2)cc1`, the Potency entry was “inactive”. As for `O=[N+]([O-])c1ccc2c(c1)C(N1CCOCC1)/C(=C/C1(O)CCCCC1)O2` (centres undefined), the Potency result was “inactive”.

Turning to `Cc1ccc2c(c1)N(CC(=O)N1CCC(O)CC1)C(=O)CO2`, the Potency entry is “inactive”. For the compound `CCC1(CC)NC(=O)N(CC(=O)OCC(=O)Nc2ccc(C(F)(F)F)cc2)C1=O`, the Potency result was “inactive”. On to `CC(C)(C)C(=O)/C(C#N)=C/c1ccc(O)cc1`, for which the Potency result is “inactive”. With `CCN(CC)S(=O)(=O)c1ccc2nc(COC(=O)c3n[nH]c4ccccc34)[nH]c2c1`, the Potency entry is “inactive”. On to `O=C(Nc1ccc(O)cc1)c1ccc(NC(=O)c2ccco2)cc1`, for which the Potency entry was “inactive”. For `COc1ccccc1N1CCN(c2nc(C)cc(=O)[nH]2)CC1`, the Potency entry was “inactive”. On to `CCC1CN(CCNC(=O)c2ccsc2)Cc2cc(OC)ccc2O1` (centres undefined), for which the activity change, negative = growth inhibition is 9.24% [at 9.04 µM] (inactive). On to `CCOc1ccccc1-c1nc(CN2CCC(C(=O)N3CCOCC3)CC2)c(C)o1`, for which the Potency result was “inactive”.

For `CC(NC(=O)c1ccccc1C(=O)O)c1ccc(-n2ccnc2)cc1` (centres undefined), the Potency result was “inactive”. In the case of `CCN(CC)S(=O)(=O)c1ccc2[nH]cc(C(=O)NCCc3ccccc3)c(=O)c2c1`, the Potency is 14.6 µM (active) and 23.1 µM (active). For `CS(=O)(=O)N1CCN(C(=O)Cc2ccccc2)CC1`, the Potency entry was “inactive”.

Regarding `Cc1[nH]n(-c2ccccc2)c(=O)c1CCOC(=O)c1ccc(C(F)(F)F)cc1`, the Potency entry was “inactive”. Regarding `Cc1ccc(S(=O)(=O)/N=C(\N)c2ccc(F)cc2)cc1`, the Potency entry is “inactive”. Regarding `Cc1ccc(S(=O)(=O)N2CCOCC2)cc1NC(=O)c1ccncc1`, the Potency entry is “inactive”. For the compound `O=C(O)CCCCCCCCc1cn(CN2C(=O)c3ccccc3C2=O)nn1`, the Potency result is “inactive”. Still for that read-out and setting: under `CC(=O)Nc1ccc(NC(=O)COc2ncnc3ccccc23)cc1` stands “inactive”; under `COC(=O)[C@@H]1C[C@H]2CC[C@H](O)C[C@H]2N1Cc1ccc(N2CCN(C)CC2)cc1`, “inactive”.

Take `CN1CCN(C(=O)c2ccc(-c3cc4nc(NCc5cccnc5)n(C)c(=O)c4s3)cc2)CC1`: the Potency result was “inactive”.

For `O=C(NCCCn1ccnc1)c1ccccc1F`, the Potency entry was “inactive”.

`CCn1nc(C(=O)NNC(=O)C2CSC3(C)CCC(=O)N23)c2ccccc2c1=O` (centres undefined): the Potency entry is “inactive”. As to `Cc1ccc(-c2nc(=N)sn2Cc2ccccc2)cc1`, the Potency is 4.47 µM (active).

On to `COc1ccc(-c2[nH][nH]c(=O)c2NC(=O)c2ccc([N+](=O)[O-])cc2)cc1`, for which the Potency entry was “inactive”.

For the compound `CC(C)Oc1ccc(CNC(=O)C2CCN(c3nc4ccccc4n(C)c3=O)CC2)cc1`, the Potency entry is “inactive”. The same measure, in the same setting: under `COc1c(O)ccc2c1CN1CCc3cc4c(cc3C1C2)OCO4` (centres undefined) stands 14.6 µM (active). On the same count and under the same terms, under `Cc1cccc(CN2CCC(n3nccc3NC(=O)c3ccccc3C)CC2)n1` stands “inactive”; under `CCCCn1c(N)c(N(CC(C)C)C(=O)c2cccc(S(=O)(=O)N3CC(C)OC(C)C3)c2)c(=O)[nH]c1=O` (centres undefined), “inactive”. Regarding `CC(C)Cn1c(=O)c2ccccc2n2c(CCC(=O)N3CCN(c4cccc(Cl)c4)CC3)nnc12`, the Potency was 10.3 µM (active). Turning to `Cc1cc(C)n(-c2c(F)c(F)c(COC(=O)c3ccccc3)c(F)c2F)n1`, the Potency result is “inactive”.

For `O=c1c2ccccc2nnn1CSc1nc2sc3c(c2c(=O)n1CC1CCCO1)CCC3` (centres undefined), the Potency is 16.4 µM (active). Still for that read-out and setting: under `C[C@H](NC(=O)OC(C)(C)C)c1nnc(SCC(N)=O)o1` stands “inactive”; under `COc1ccc(C(=O)CCC(=O)Nc2ccc(Cl)cc2)cc1`, “inactive”.

On to `CCN1CCN(C(c2ccc(C)cc2)c2c(O)cc(C)n(Cc3ccco3)c2=O)CC1` (centres undefined), for which the Potency result is “inactive”. The same measure, in the same setting: then `Cc1cccc(C)c1NC(=O)C(c1ccccc1)N1CC(=O)Nc2ccccc21` (centres undefined), with “inactive”. Same read-out and setting: under `Cc1cccc(C(=O)Nc2ccc(CC(=O)O)cc2)c1` stands “inactive”; under `COc1ccc(CCNC(=O)c2cnc3sc(N4CCCCCC4)nn3c2=O)cc1OC`, 11.6 µM (active); under `CN(C)S(=O)(=O)c1ccc(Oc2ccc(S(=O)(=O)N(C)C)cc2)cc1`, 16.4 µM (active). Take `CCN(CC)CCCNC(=O)CCc1ccccc1`: the Potency entry was “inactive”. On the same count and under the same terms, then `O=C(NCc1ccccn1)[C@@H]1CCCN1C(=O)[C@@H]1CCCN1C(=O)c1ccccc1`, with “inactive”. Consider `O=C(N[C@@H](Cc1ccccc1)C(=O)OCc1ccccc1)c1nc[nH]c1C(=O)NC1CCNCC1`, for which the Potency entry is “inactive”.

Consider `Cc1ccc(OCC(=O)OCc2cc(=O)n3nc(C4CC4)sc3n2)cc1`, for which the Potency entry is “inactive”. For `CN1CCN(Cc2c(C(=O)N3CCc4ccccc4C3)nc3ccc(Cl)cn23)CC1`, the Potency entry is “inactive”.

`CCCC(C(=O)n1nc(C)cc1C)C(NS(=O)(=O)c1ccc(C)cc1)c1ccccc1` (centres undefined): the Potency is 16.4 µM (active). Take `Cc1ccc(CN(C)Cc2cc(=O)oc3cc(C)c(Cl)cc23)cc1`: the Potency entry was “inactive”. Same read-out and setting: then `Cn1c(N)c(C(=O)COC(=O)c2ccccc2NCc2ccco2)c(=O)n(C)c1=O`, with “inactive”; and `COc1ccc(C(CC(=O)N2CCN(c3ccccc3)CC2)c2c(O)cc(OC)cc2OC)cc1` (centres undefined), with “inactive”.

As to `CC(C)(C)c1ccc(S(=O)(=O)NC(=O)C2(C)CCN2C(=O)CC2CC2)cc1` (centres undefined), the Potency entry was “inactive”. The same measure, in the same setting: then `CCOC(=O)N1CCN(C(=O)COC(=O)c2cccc(S(C)(=O)=O)c2)CC1`, with “inactive”. On to `CCCCCn1c(=O)[nH]c2cc(C(=O)Nc3ccc(F)cc3)ccc2c1=O`, for which the Potency was 20.6 µM (active). Still for that read-out and setting: under `O=C(O)Cn1c(Cc2ccccc2)nc2ccccc21` stands “inactive”; under `Cc1csc(NC(=O)Nc2ccccc2[N+](=O)[O-])n1`, “inactive”. On to `COc1ccccc1NC(=O)/C=C/C(N)=O`, for which the Potency is 2.06 µM (active). The same measure, in the same setting: under `COc1ccc2ncc3c(-c4ccc(C)c(C)c4)nn(CC(=O)NC4CCCC4)c3c2c1` stands 5.17 µM (active); under `COc1ccc(C(=O)NCCSc2ccccc2C)cc1`, “inactive”. Same read-out and setting: under `C[C@H]1CN([C@@H](C)CO)C(=O)CCCn2cc(nn2)CO[C@@H]1CN(C)S(=O)(=O)c1ccc(-c2ccccc2)cc1` stands “inactive”; under `CCOc1cccc(C(=O)Nc2nnc(-c3cccs3)s2)c1`, “inactive”. Still for that read-out and setting: under `COc1ccc(NC(=O)CNc2cc(S(=O)(=O)N3CCOCC3)ccc2N2CCOCC2)c(OC)c1` stands “inactive”. As for `CCOc1ccc(OCC)c(NS(=O)(=O)c2ccc3[nH]c(=O)ccc3c2)c1`, the Potency entry was “inactive”. The same measure, in the same setting: under `CC1CCN(c2ccc(C(=O)Nc3nnc(C4CC4)s3)cc2[N+](=O)[O-])CC1` stands “inactive”; under `COc1cc(C(=O)OCC(=O)N(CC(C)C)C2CCS(=O)(=O)C2)ccc1OCC(C)C` (centres undefined), “inactive”; under `Cn1nc(C(=O)OCC(=O)N(Cc2ccccc2)C(C)(C)C)c2ccccc2c1=O`, “inactive”.

With `O=C(NCC(=O)N1CCN(c2ccccc2O)CC1)c1ccc2ccccc2c1`, the Potency is 18.4 µM (active). The same measure, in the same setting: under `Nc1ncc(-c2cc3ccccc3oc2=O)s1` stands “inactive”; under `O=C(COC(=O)c1ccncc1)Nc1ccc2c(c1)OCO2`, “inactive”. For `O=C(COc1ccccc1)N1CCc2ccccc2C1`, the Potency result is “inactive”. Still for that read-out and setting: under `CN(C(=O)CN(CCO)CC(=O)N(C)C(C)(C)Cc1ccccc1)C(C)(C)Cc1ccccc1` stands “inactive and 3.66 µM (active)”; under `Cn1c(CCNS(=O)(=O)c2ccc(F)cc2)nnc1SCc1cccnc1`, “inactive”. The same measure, in the same setting: then `O=C(CSc1n[nH]c(-c2cccs2)n1)N1CCCCC1`, with “inactive”. Same read-out and setting: under `CC(C)(C)S(=O)(=O)c1ccccc1-c1noc(-c2ccccc2)c1C(N)=O` stands “inactive”; under `Cc1ccc(C(=O)Nc2c(C#N)c(C)c(C)n2Cc2ccccc2)cc1`, 25.9 µM (active). With `COc1ccc(CCNS(=O)(=O)c2cn(C)nc2C)cc1`, the Potency result is “inactive”.

Turning to `COC(=O)c1c(C)cc(O)c(C)c1O`, the Potency entry is “inactive”.

Consider `CSc1ncc(Cl)c(C(=O)Nc2ccc(S(=O)(=O)N3CCCC(C)C3)cc2)n1` (centres undefined), for which the Potency is 8.2 µM (active).

For the compound `COc1ccc(NC(=O)CN(C)C(=O)c2n[nH]c3ccccc23)cc1`, the Potency result is “inactive”. As for `CCc1nccn1S(=O)(=O)c1cc(Br)ccc1Br`, the Potency result was “inactive”. With `CCCCCn1nnnc1-c1nc2cc3ccccc3cc2[nH]c1=O`, the Potency was 4.11 µM (active). As to `O=C1N[C@H](Cc2ccccc2)C(=O)N[C@H]1Cc1cn(S(=O)(=O)c2ccccc2)c2ccccc12`, the Potency was 13 µM (active).

For `O=C(O)C1CCC(CNS(=O)(=O)c2ccc(Br)cc2)CC1` (centres undefined), the Potency result was “inactive”.

On to `CCOc1ccc(NC(=O)CC2C(=O)N(c3ccccc3)C(=O)N2CCOC)cc1` (centres undefined), for which the Potency result is “inactive”.

For `CN1CCN(c2nc3c(c(=O)[nH]c(=O)n3C)n2Cc2cccc3ccccc23)CC1`, the Potency entry was “inactive”.

As to `COc1ccc(/C=N/Nc2nc3ccccc3o2)cc1OC`, the Potency entry is “inactive”. Consider `CC1(C)NC(=O)N(CC(=O)Nc2ccc(-c3ccccc3)cc2)C1=O`, for which the Potency result was “inactive”.

On to `Cc1ccc(NC(=O)COC(=O)CNC(=O)c2ccc(Cl)cc2Cl)cc1S(=O)(=O)N1CCOCC1`, for which the Potency result was “inactive”.
